From PubChem BioAssay
Compounds with a hit are over-represented: about 3.5% of the library has one in this group of screens.
LEDGF integ inh: blocks HIV-1 LEDGF/p75-dependent DNA integration | TR-FRET IN-LEDGF/p75 DNA integration, Eu/Cy5 | inhibition, % at 3.7 µM | actives 0.64% (n = 370,000) | AID 743269;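 active = inhibition above the screen-wide mean plus 3 SD, cut at about 13% in these data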;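 note: signal is the Cy5 over europium emission ratio at 671 and 618 nm; 0% = plate median of compound wells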
DNMT1 block: DNMT1 (human) enzyme inhibition. actives 0.83% (n = 360,000). AID 588458. DNMT1 molecular beacon, Hinp1I cleavage, fluorescence. inhibition (reported as % activation of signal), % at 10 µM; in the data active = inhibition above about 50%
UHRF1 binding: UHRF1 methyl-DNA binding inhibition; Q96T88; UHRF1 binding to methylated oligo, TR-FRET; inhibition, % at 4.4 µM; actives 0.75% (n = 370,000); AID 687016; in the data active = inhibition above about 21%;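 note: UHRF1 SRA domain binding a hemimethylated CpG hairpin DNA probe; 0% = median of test compound wells and 100% = reference inhibitor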
Target sequence (Q96T88 whole entry, looked up, the tested form may be a part): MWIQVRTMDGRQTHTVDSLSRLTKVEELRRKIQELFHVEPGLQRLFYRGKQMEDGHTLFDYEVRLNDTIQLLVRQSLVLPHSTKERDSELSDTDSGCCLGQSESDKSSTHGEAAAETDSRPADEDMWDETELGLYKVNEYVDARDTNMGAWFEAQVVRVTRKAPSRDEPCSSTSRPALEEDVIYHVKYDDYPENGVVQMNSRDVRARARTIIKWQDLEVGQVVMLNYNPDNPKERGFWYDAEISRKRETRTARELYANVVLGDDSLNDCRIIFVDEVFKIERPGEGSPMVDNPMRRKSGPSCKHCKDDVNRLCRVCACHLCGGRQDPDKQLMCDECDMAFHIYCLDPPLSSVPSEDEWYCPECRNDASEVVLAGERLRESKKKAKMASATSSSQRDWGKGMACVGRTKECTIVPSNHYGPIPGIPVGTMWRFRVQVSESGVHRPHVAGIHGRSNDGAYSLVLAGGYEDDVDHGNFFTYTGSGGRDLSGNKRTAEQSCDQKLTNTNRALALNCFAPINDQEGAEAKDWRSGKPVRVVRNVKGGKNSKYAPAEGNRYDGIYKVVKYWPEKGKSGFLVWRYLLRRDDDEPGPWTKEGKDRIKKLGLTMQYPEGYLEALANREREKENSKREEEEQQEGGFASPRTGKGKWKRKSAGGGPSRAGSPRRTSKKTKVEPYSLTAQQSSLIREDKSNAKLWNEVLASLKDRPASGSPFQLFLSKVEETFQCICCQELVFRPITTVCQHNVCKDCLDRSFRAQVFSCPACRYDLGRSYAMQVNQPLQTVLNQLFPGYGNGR
rCAG RNA binder: molecules binding r(CAG) RNA repeats | r(CAG) RNA repeat, TO-PRO-1 dye displacement fluorescence | inhibition, % at 3 µM | actives 1.3% (n = 370,000);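 active = inhibition above the plate cutoff, the mean of all test compounds on that plate plus 3 SD, cut at about 35% in these data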;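 note: 0% = DMSO alone and 100% = 100 µM mitoxantrone as full dye displacement; higher means more dye released from RNA so lower well fluorescence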
MBD2 inh: inhibitors of human MBD2 binding to methylated oligonucleotide. AID 686964. actives 0.31% (n = 370,000). inhibition, % at 4.4 µM. TR-FRET. Q9UBB5; in the data active = inhibition above about 13%
PG9 Ab binder: binds the HIV-1 gp120 antibody PG9; TR-FRET gp120-PG9 antibody binding; inhibition, % at 6.7 µM; actives 0.43% (n = 360,000); AID 624416; in the data active = inhibition above about 8.5%
IN multimer act: activates HIV-1 integrase multimerization in LEDGF counter-screen | shares compounds with LEDGF integ inh | TR-FRET HIV-1 integrase multimerization, biochemical | activation, % at 7.7 µM | actives 17% (n = 2,000) | AID 1053131; in the data active = activation above about 8.9%
TR-FRET interf: TR-FRET optical interference, LEDGF/p75 integration counter-screen; shares compounds with LEDGF integ inh; TR-FRET optical interference counterscreen, HIV-1 IN multimerization; inhibition, % at 7.7 µM; 2,000 tested, under 10 active; AID 1053135;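 active = inhibition above the mean over all tested compounds plus 3 SD, which no compound reached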;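 note: 0% = integrase with antibodies and DMSO and 100% = antibodies without integrase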
LEDGF integ conf: LEDGF/p75-dependent HIV-1 integration inhibition, confirmation. shares compounds with LEDGF integ inh. TR-FRET LEDGF/p75-dependent HIV-1 integration, biochemical. inhibition, % at 3.7 µM. actives 36% (n = 2,000). AID 1053136; in the data active = inhibition above about 14%
Active calls of the source: *; . = not tested or not shown.

SMILES	LEDGF integ inh	DNMT1 block	UHRF1 binding	rCAG RNA binder	MBD2 inh	PG9 Ab binder	IN multimer act	TR-FRET interf	LEDGF integ conf
CCCCCCC1CC(=CN(C)C)C(=O)O1 (configuration not stated)	2.6	0.3	-0.4	6.6	-1.2	-1.1	.	.	.
C=CCN1CCc2nc(N)sc2CC1	14.2*	-3.5	3.6	9.0	11.6	-0.3	0.4	-1.8	3.2
CC(C)CCOP(=O)(c1ccc(N(C)C)cc1)C(O)c1ccccc1F (configuration not stated)	20.7*	-2.4	-0.5	-8.9	4.1	0.8	-1.6	8.2	-3.4
COc1cccc(NC(=O)CSc2nnc(-c3ccoc3C)n2-c2ccccc2)c1	29.3*	.	-2.9	-3.7	-2.7	-0.3	1.6	-5.6	-12.9
O=C(CSc1nc2ncc(Cl)cc2[nH]1)Nc1cccc(F)c1	-1.3	1.2	2.4	10.4	5.4	-0.1	.	.	.
CC[C@@]1(O)C(=O)OCc2c1cc1n(c2=O)Cc2cc3c(N)cccc3nc2-1	23.0*	15.1	-0.9	13.6	-10.8	-13.4	14.0*	-49.6	10.0
CC(C)(C)NC(=O)C(c1ccncc1)n1c(=O)c(-c2ccco2)nc2ccccc21 (configuration not stated)	6.0	.	-7.7	18.8	-7.4	-1.3	.	.	.
O=C(Nc1ccc(F)cc1)C(c1cc2ccccc2o1)N1CCN(CC(=O)N2CCCC2)CC1 (configuration not stated)	3.7	.	-2.7	1.0	-2.0	0.6	.	.	.
Nc1ccc(O)cc1C(=O)OCC(=O)c1ccc(C2CCCCC2)cc1	15.0*	1.7	-1.9	51.1*	4.8	-3.7	0.0	0.1	-0.3
COc1ccc(Cn2c(=S)[nH]c3cc(OC)c(OC)cc3c2=O)cc1	3.0	-6.3	1.4	-1.4	-0.1	-0.8	.	.	.
CCCN(CC(=O)Nc1ccccc1OC)C(=O)c1ccc(S(=O)(=O)NCc2ccco2)cc1	-1.6	-2.1	0.1	1.4	-1.4	-0.8	.	.	.
Nc1c(N(C(=O)Nc2ccc(Cl)c(Cl)c2)C2CCCC2)c(=O)[nH]c(=O)n1Cc1ccccc1	13.9*	4.0	-0.8	-0.7	2.9	2.3	0.7	-2.5	0.7
CSc1nc(SCCN(C)C)c2c3c(sc2n1)COC(C)(C)C3	0.1	0.7	-2.0	-4.9	-3.3	-2.6	.	.	.
CN(CC(=O)Nc1ccc(F)cc1)C(=O)COC(=O)c1cc([N+](=O)[O-])ccc1N1CCOCC1	.	-3.3	.	.	.	.	.	.	.
CCOC(=O)c1csc(NC(=O)C2CCCN(S(=O)(=O)c3ccccc3[N+](=O)[O-])C2)n1 (configuration not stated)	1.6	.	2.1	3.2	1.4	.	.	.	.
CC(/C=N/n1c(-c2ccccc2)n[nH]c1=S)=C\c1ccco1	16.5*	20.8	-3.0	26.8	-3.5	0.6	0.4	-2.0	10.4
CCOc1ccc(NC(=O)Nc2cc(-c3ccccc3)sc2C(=O)OC)cc1	21.3*	-9.4	-1.7	2.8	5.9	-2.4	1.5	-5.3	-2.4
COc1ccc(OC)c(NC(=O)COC(=O)/C=C/c2ccco2)c1	21.7*	21.1	15.3	15.0	4.9	-1.5	1.1	-5.8	-4.4
CN(C)c1ccc(NC(=O)C2C3C=CC(C3)C2C(=O)O)cc1 (configuration not stated)	49.5*	-5.5	20.9*	14.6	-8.8	-134.0	-2.3	11.5	2.1
COc1cccc(C(=O)NCC2CCCN(C(=O)Cc3cccc(C)c3)C2)c1OC (configuration not stated)	-0.8	1.0	-1.3	0.7	0.9	-0.1	.	.	.
Cc1nn(-c2ccccc2)c(N2CCCC2)c1/C=N/NC(=O)c1cc2ccccc2cc1O	14.3*	-23.5	-5.3	27.6	5.7	0.0	-1.3	4.7	3.3
O=C(N/N=C\C=C\c1ccc([N+](=O)[O-])o1)c1cccs1	35.9*	80.6*	43.1*	30.0	9.1	-5.9	10.6*	-37.9	57.0*
N#C/C(=N\Nc1cc(Cl)cc(Cl)c1)c1nnc2n1CCCCC2	63.7*	-2.5	2.8	10.5	5.9	-0.3	1.3	-6.5	4.9
COc1ccccc1CCNC(=O)CSc1nc2c([nH]1)c(=O)n(C)c(=O)n2C	-3.8	.	-0.7	4.3	-0.3	.	.	.	.
Cn1c(=S)[nH]c2scc(-c3cccs3)c2c1=O	-1.5	-9.0	-1.4	6.4	-0.7	4.2	.	.	.
SMILES	LEDGF integ inh	DNMT1 block	UHRF1 binding	rCAG RNA binder	MBD2 inh	PG9 Ab binder	IN multimer act	TR-FRET interf	LEDGF integ conf
O=C(COC(=O)c1cc(S(=O)(=O)N2CCCCC2)ccc1Cl)NC1CCS(=O)(=O)C1 (configuration not stated)	0.6	1.2	-0.6	-2.6	5.1	-0.3	.	.	.
O=C(OC1CCOC1=O)C1CCN(S(=O)(=O)c2c(Cl)cccc2Cl)CC1 (configuration not stated)	-7.8	4.1	1.5	1.4	-0.2	-0.8	.	.	.
CN(C)c1ncnc2c1ncn2[C@H]1CN(Cc2cccnc2)C[C@@H](CO)O1	51.8*	7.0	-1.3	1.9	0.8	0.8	-1.0	4.9	-6.5
O=c1[nH]cnc2c1ncn2[C@@H]1C[C@@H](O)[C@H](CO)O1	5.0	1.5	0.7	0.4	7.1	-0.3	.	.	.
Cc1sc2ncnc(SCC(=O)N3CCCC3=O)c2c1C	60.8*	2.3	-1.8	-1.5	-2.4	2.1	1.4	-7.0	-0.1
Cc1cccc(-c2cccc3c4c([nH]c23)[C@@H]2C[C@H](N(C)C(=S)Nc3ccc(C#N)cc3)[C@H]([C@H](C)O)CN2CC4)c1	2.7	.	-0.7	15.7	5.2	.	.	.	.
CCCOc1ccc(/C=N/Nc2cccc([N+](=O)[O-])c2)c(O)c1	3.6	-17.5	1.2	25.1	2.4	0.9	.	.	.
CC(C)CN=Cc1c(O)c([N+](=O)[O-])cc2oc3c(c12)CCCC3	49.0*	-2.5	-13.5	15.6	-14.2	-3.5	-0.2	0.5	65.7*
COc1ccc(-c2nc3ccccc3c(=O)n2NC(=O)Cc2ccccc2)cc1	51.8*	5.4	-4.0	0.9	-3.0	-2.5	0.8	-3.9	-5.3
O=c1cc(O)c2sc(Nc3ccc(Cl)c(F)c3)nc2[nH]1	-1.4	-20.9	-3.5	29.6	-0.2	-2.6	.	.	.
COc1ccc(NC(=O)CCc2c(C)nc3nc(CNC(=O)c4cccc(F)c4)nn3c2C)cc1OC	-1.5	-1.9	-0.7	-2.2	2.7	-0.7	.	.	.
COc1ccc(Nc2nnc(SCC(=O)NC3CCS(=O)(=O)C3)s2)cc1 (configuration not stated)	-3.1	-1.7	-1.4	1.1	1.6	-3.2	.	.	.
COc1ccccc1/C=C\C(=O)NCC(=O)N/N=C/c1ccc(O)cc1O	16.2*	-2.8	-2.4	12.5	-1.4	-1.2	4.7	-23.6	-3.8
C/C=C\C(=O)Nc1cccc(C2=NOC3(C2)C[C@@H](C(N)=O)N(C(=O)C2(C)CC2)C3)c1 (some centres not stated)	2.1	4.7	3.6	5.1	3.5	-0.2	.	.	.
